Laboratory results taken from PubChem BioAssay AID1781 (National Center for Advancing Translational Sciences (NCATS), 2009).
Records with an inconclusive call do not appear. Activity calls are given as the source filed them. Calls come from the whole dose curve; as a rule, active = well fitted curve in the direction sought with a large enough effect; inconclusive = small, poorly fitted or top-dose-only effect, or effect the other way, or another doubt; inactive = no such curve, though single readings can be large or run the other way.

Target: Pyruvate kinase PKLR (Homo sapiens) (UniProt P30613)
Experiment: Confirmation Concentration-Response Assay for Activators of Human Liver Pyruvate Kinase
Details: purified hPK-L, Kinase-Glo ATP luminescence, 1 h; series mostly up to 57.5 µM
Description: Confirmatory assay NIH Chemical Genomics Center [NCGC] Matthew G. Vander Heiden, M.D., Ph.D. [Harvard Medical School, 77 Avenue Louis Pasteur, Boston, MA 02115] NCGC Assay Overview: Human pyruvate kinase liver (hPK-L) enzyme was supplied as a highly purified (>95% pure) preparation from Harvard Medical School and assayed for its ability to generate ATP from ADP using phosphoenolpyruvate (PEP) as a substrate. ATP generation was detected in a coupled reaction by luciferase-mediated luminescence, an ATP-dependent process. Pyruvate kinase substrates, PEP and ADP, were present in the assay at Km and approximately 10-fold below Km respectively. The enzyme was assayed at an intermediate level of activity to screen for both inhibitors and activators.
NCGC Assay Protocol Summary for L-isoform: Three uL of substrate mix (at r.t.) in assay buffer (50 mM Imidazole pH7.2, 50 mM KCl, 7 mM MgCl2, 0.01% Tween 20, 0.05% BSA) was dispensed into white solid bottom 1,536 well microtiter plates so that the final concentrations of substrates in the assay were 0.1 mM ADP and 0.5 mM PEP. 23 nL of compound were delivered by a pin tool and 1 uL of enzyme mix (final concentration of 0.1 nM) in assay buffer (4 degree Celsius) was added. Plates were incubated at room temperature for 1 hour. Two uL of detection mix (Kinase-Glo, Promega; at 4 degree Celsius protected from light) was added and luminescence read by a ViewLux (Perkin Elmer) at 1 second exposure/plate. Data were normalized to the uninhibited (row 31). Additionally, a no enzyme and 5-fold enzyme control was dispensed in row 32, split equally between the two conditions.

Pyruvate kinase PKLR (Homo sapiens), sequence (P30613 whole entry, looked up): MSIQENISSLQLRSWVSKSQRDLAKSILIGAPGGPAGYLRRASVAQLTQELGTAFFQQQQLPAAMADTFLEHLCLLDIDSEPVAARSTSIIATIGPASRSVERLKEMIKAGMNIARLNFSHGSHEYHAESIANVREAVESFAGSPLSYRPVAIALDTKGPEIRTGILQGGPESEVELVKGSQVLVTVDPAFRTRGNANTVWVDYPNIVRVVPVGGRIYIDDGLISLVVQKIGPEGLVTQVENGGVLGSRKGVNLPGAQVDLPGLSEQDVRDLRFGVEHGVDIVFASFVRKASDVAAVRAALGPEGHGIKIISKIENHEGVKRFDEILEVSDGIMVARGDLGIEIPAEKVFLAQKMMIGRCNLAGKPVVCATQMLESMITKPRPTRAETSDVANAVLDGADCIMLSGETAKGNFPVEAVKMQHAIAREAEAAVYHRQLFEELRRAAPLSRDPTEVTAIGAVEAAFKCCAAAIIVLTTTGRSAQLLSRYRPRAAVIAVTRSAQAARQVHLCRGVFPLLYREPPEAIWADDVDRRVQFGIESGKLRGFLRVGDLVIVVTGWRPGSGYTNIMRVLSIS

outcome, inactive:
Cc1cc2c(s1)c1cnn(Cc3ccccc3Cl)c(=O)c1n2C
Cc1cc2c(s1)c1cnn(Cc3ccccc3F)c(=O)c1n2C
O=S(=O)(c1ccc2c(c1)OCO2)N1CCN(S(=O)(=O)c2c(F)cccc2F)CC1
COc1ccc(S(=O)(=O)N2CCN(S(=O)(=O)c3ccc4c(c3)OCCO4)CC2)cc1
COC(=O)c1cc2c(s1)c1cnn(Cc3ccccc3F)c(=O)c1n2C
Cn1c2cc(C=O)sc2c2cnn(Cc3ccccc3F)c(=O)c21
Cn1c2cc([N+](=O)[O-])sc2c2cnn(Cc3ccccc3F)c(=O)c21
Cn1c2cc(C#N)sc2c2cnn(Cc3ccccc3F)c(=O)c21
O=C(CN1C(=O)N/C(=C\c2cccn2-c2cccc(C(=O)O)c2)C1=O)Nc1ccccc1F
Cn1c2ccsc2c2cnn(Cc3ccccc3F)c(=O)c21
O=S(=O)(NC1CCC(NS(=O)(=O)c2c(F)cccc2F)CC1)c1ccc2c(c1)OCCO2 (stereo not given)
O=S(=O)(NC1CCN(S(=O)(=O)c2c(F)cccc2F)C1)c1ccc2c(c1)OCCO2 (stereo not given)
Cc1cc2c(s1)c1cnn(Cc3cccc(Cl)c3)c(=O)c1n2C
Cc1cc2c(s1)c1cnn(Cc3ccc(C)c(F)c3F)c(=O)c1n2C
CC(O)c1cc2c(s1)c1cnn(Cc3ccccc3F)c(=O)c1n2C (stereo not given)
COc1ccc(Cn2ncc3c4sc(C)cc4n(C)c3c2=O)cc1
O=S(=O)(NC1CCN(S(=O)(=O)c2ccc3c(c2)OCCO3)C1)c1c(F)cccc1F (stereo not given)
Cc1cc2c(s1)c1cnn(Cc3ccc(-c4ccccc4)cc3)c(=O)c1n2C
COc1cc2c(s1)c1cnn(Cc3ccccc3F)c(=O)c1n2C
Cc1cc2c(s1)c1cnn(Cc3ccc(F)c(F)c3F)c(=O)c1n2C
Cc1ccc(Cn2ncc3c4sc(C)cc4n(C)c3c2=O)cc1
Cc1cc2c(s1)c1cnn(Cc3ccc(C(F)(F)F)cc3)c(=O)c1n2C
Cc1nc2ccc(S(=O)(=O)N3CCN(S(=O)(=O)c4c(F)cccc4F)CC3)cc2s1
COc1cc(F)c(S(=O)(=O)N2CCN(S(=O)(=O)c3ccc4c(c3)OCCO4)CC2)c(F)c1
O=S(=O)(NCCCCCCNS(=O)(=O)c1c(F)cccc1F)c1ccc2c(c1)OCCO2
O=S(=O)(NCCCCCNS(=O)(=O)c1c(F)cccc1F)c1ccc2c(c1)OCCO2
Cc1cc2c(s1)c1cnn(Cc3c(F)cccc3F)c(=O)c1n2C
Cc1cc2c(s1)c1cnn(Cc3ccc(F)cc3F)c(=O)c1n2C
Cc1cc2c(s1)c1cnn(Cc3ccc(C(F)(F)F)cc3F)c(=O)c1n2C
O=S(=O)(c1ccc2c(c1)OCCCO2)N1CCN(S(=O)(=O)c2c(F)cccc2F)CC1
O=S(=O)(NCCNS(=O)(=O)c1c(F)cccc1F)c1ccc2c(c1)OCCO2
COc1ccc(S(=O)(=O)N2CCN(S(=O)(=O)c3c(F)cccc3F)CC2)cc1
N#Cc1ccc(S(=O)(=O)N2CCN(S(=O)(=O)c3ccc4c(c3)OCCO4)CC2)cc1
CCCc1cc(F)c(S(=O)(=O)N2CCN(S(=O)(=O)c3ccc4c(c3)OCCO4)CC2)cc1F
Cn1c2ccsc2c2ncn(Cc3ccccc3F)c(=O)c21
